# Shown are actives, neighbours in structure and some others; about 2.3% of the full set was active somewhere.
# A549 tox-1: counter-screen for Nrf2 inhibitors: cytotoxicity in A549 cells; Potency, µM (doses to about 46 µM), hits mostly inhibitors; hit rate 0.16% among 390,000; A549 ARE-Fluc cells, CellTiter-Fluor viability, 18-24 h; AID 504648
#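 Cytotoxicity counterscreen: CellTiter-Fluor fluorescence was measured in A549 ARE_Fluc cells after 18-24 h of compound exposure in a concentration series. The subsequent BugLite luminescent read reports ARE-luciferase activity.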
# Anesthetic bind: binds horse apoferritin like a general anesthetic; apoferritin/1-aminoanthracene competitive binding, fluorescence; Potency, µM (titrated, usually from 77.5 µM), actives largely listed as inhibitors; hit rate 0.074% among 350,000; note: nearly all actives have a fitted effect of over 20% in size
# Target sequence (P02791 2-175 limits assumed): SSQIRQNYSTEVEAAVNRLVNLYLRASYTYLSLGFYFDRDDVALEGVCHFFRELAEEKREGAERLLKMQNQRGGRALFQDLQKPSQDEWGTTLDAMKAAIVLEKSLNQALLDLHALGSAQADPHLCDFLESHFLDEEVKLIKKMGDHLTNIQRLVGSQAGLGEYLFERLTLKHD
#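 Probe: 1-aminoanthracene (50% saturated, PBS). Protein: horse-spleen apoferritin, 10 uM. Incubation: 10 min, room temperature. Detection: 380 nm excitation, 535 nm emission. Analysis: normalized response, four-parameter Hill.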
# Nrf2 block: Nrf2 pathway inhibition; hit rate 2.1% among 360,000; Potency, µM (titrated, usually from 46 µM), most hits filed as inhibitors; AID 504444; A549 ARE-Fluc reporter, luciferase luminescence, 18-24 h; note: nearly all actives have a fitted effect of over 60% in size
#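 Nrf2 function is reported as luminescence of an ARE-controlled luciferase in A549 cells. Compounds were tested at several concentrations, and a CellTiter-Fluor read on the same wells flagged cytotoxicity.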
# mIDH1 inhibitor: blocks human mutant IDH1 R132H enzyme; O75874; IDH1-R132H enzyme, NADPH consumption, diaphorase/resazurin fluorescence; Potency, µM (top dose mostly 76.6 µM), usual class: inhibitors; hit rate 0.093% among 390,000; AID 602179; note: nearly all actives have a fitted effect of over 65% in size
#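 IDH1-R132H (0.5 ug/mL) preincubated 30 min with compound, then NADPH (0.016 mM) and alpha-KG (2 mM) added; 80 min at RT, pH 7.5. Remaining NADPH coupled via diaphorase/resazurin to fluorescence (540/590 nm); concentration-response curves normalized to no-enzyme control.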
# Giardia killer: Giardia lamblia killing | Giardia lamblia trophozoite viability | activity change, % at 7.66 µM, hits read low | hit rate 0.15% among 340,000 | AID 540267; in the data active = activity change below about -80%; inconclusive = between about -30% and that limit;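 note: parasites exposed to compound for two days anaerobically before the ATP read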
#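 Media and compound were dispensed first, then trophozoites at 100 cells/well; plates sat 48 hrs at 37 deg C without oxygen before ATP luminescence reagent was added and read after 15-30 min at room temperature.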
# Nrf2 ARE act: activates Nrf2 signaling | AREc32 ARE-luciferase reporter (MCF7-derived line), luminescence, 24 h | Potency, µM (doses to about 46.1 µM), actives largely listed as activators | hit rate 0.31% among 410,000 | AID 624171; note: nearly all actives have a fitted effect of over 65% in size
#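 Each well held 1000 AREc32 cells, which were incubated with compound for 24 hr at 37 deg C after overnight attachment, and ARE reporter activity was quantified by firefly luciferase luminescence.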
# FLuc counter 3: blocks purified firefly luciferase in Nrf2 counterscreen | shares compounds with Nrf2 block | purified firefly luciferase, luminescence inhibition | Potency, µM (highest dose often 57.5 µM), most hits filed as inhibitors | hit rate 4% among 1,400 | AID 720522; note: nearly all actives have a fitted effect of over 65% in size
# Target sequence (P08659 whole entry, looked up): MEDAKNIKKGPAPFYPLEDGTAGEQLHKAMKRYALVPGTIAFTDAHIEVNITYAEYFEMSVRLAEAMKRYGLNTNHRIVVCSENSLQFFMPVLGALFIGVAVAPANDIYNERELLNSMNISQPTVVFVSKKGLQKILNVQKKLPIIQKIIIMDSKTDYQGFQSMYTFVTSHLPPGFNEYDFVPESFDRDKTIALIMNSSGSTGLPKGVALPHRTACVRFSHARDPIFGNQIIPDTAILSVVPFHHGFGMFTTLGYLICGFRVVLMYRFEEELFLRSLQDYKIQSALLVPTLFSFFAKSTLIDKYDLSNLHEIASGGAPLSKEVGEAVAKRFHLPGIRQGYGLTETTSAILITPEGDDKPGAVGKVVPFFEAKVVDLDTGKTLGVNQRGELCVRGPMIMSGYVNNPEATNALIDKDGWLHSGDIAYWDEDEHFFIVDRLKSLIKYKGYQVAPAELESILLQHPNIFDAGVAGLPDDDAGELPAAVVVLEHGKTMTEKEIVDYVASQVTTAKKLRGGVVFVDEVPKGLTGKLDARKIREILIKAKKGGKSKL
# A549 tox-2: A549 cytotoxicity, Nrf2 inhibitor counterscreen. hit rate 2% among 1,400. AID 720523. shares compounds with Nrf2 block. A549 ARE-Fluc cells, cytotoxicity counterscreen. Potency, µM (titrated, usually from 46.1 µM), hits mostly inhibitors;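 note: cells exposed to compounds for 18 to 24 hours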
# ARE-Fluc inh: confirmation of Nrf2 inhibitors in A549 ARE reporter cells. shares compounds with Nrf2 block. A549 ARE-firefly luciferase reporter, luminescence. Potency, µM (doses to about 46.1 µM), actives largely listed as inhibitors. hit rate 74% among 1,400. AID 720524; note: nearly all actives have a fitted effect of over 65% in size
# Hits are given with their value; - = inactive; ? = inconclusive; . = not tested or not shown. Unless noted, calls come from the whole dose curve; as a rule, active = well fitted curve in the direction sought with a large enough effect; inconclusive = small, poorly fitted or top-dose-only effect, or another doubt; inactive = no such curve, though single readings can be large; an effect the other way counts as inactive or inconclusive.
SMILES,A549 tox-1,Anesthetic bind,Nrf2 block,mIDH1 inhibitor,Giardia killer,Nrf2 ARE act,FLuc counter 3,A549 tox-2,ARE-Fluc inh
CSc1cccc(NS(=O)(=O)c2ccc(C(C)=O)cc2)c1,-,-,4.6µM,-,-,-,-,-,.
COc1ccc(CCC(=O)NC2CC(=O)N(c3ccc(OC)cc3)C2)cc1 (stereo unspecified),-,-,.,-,.,-,.,.,.
CC(=O)N(C(C)=O)c1ncc2c([nH]c3ccccc32)c1C#N,-,-,8.2µM,-,-,-,-,-,.
O=C(Nc1ccc2nc(SCCOc3ccccc3Cl)sc2c1)c1cccs1,-,-,9.2µM,-,.,-,-,-,8.2µM
Cc1ccc(OCCCn2c(CO)nc3ccccc32)cc1,-,-,.,-,-,-,.,.,.
CCC(CC)C(=O)OCC(=O)C1(O)CCC2C3CCC4=CC(=O)CCC4(C)C3C(O)CC21C (stereo unspecified),-,.,0.326µM,-,-,-,-,-,0.103µM
COc1ccc(C)cc1NC(=O)CSc1ccc(-c2ccccn2)nn1,-,?,3.7µM,-,-,-,?,-,18µM
Nc1ccc(-c2cc3ccccc3oc2=O)cc1,-,-,1.3µM,-,-,-,8.5µM,-,1.5µM
O=C1/C(=C/c2cccnc2)Oc2cc(OS(=O)(=O)c3ccc(F)cc3)ccc21,-,-,.,?,-,-,.,.,.
O=C(NCc1ccccc1)c1nc(S(=O)(=O)Cc2ccccc2)ncc1Cl,?,-,?,-,-,-,.,.,.
Cc1ccc(-c2n[nH]c(=O)c3ccccc23)cc1N,-,-,?,-,-,-,.,.,.
CCN(CC)C(=O)c1oc2ccc(S(=O)(=O)N3CC(C)CC(C)C3)cc2c1C (stereo unspecified),-,-,8.2µM,-,-,-,-,-,8.2µM
Cc1ccc(C2=Nc3ccccc3N(CC(=O)Nc3cccc(F)c3)C(=O)C2)cc1C,-,-,-,-,.,-,.,.,.
CCOC(=O)N1CCN(S(=O)(=O)c2ccc(C(=O)NNc3nc4ccc(Cl)cc4s3)cc2)CC1,?,-,5.8µM,-,-,-,-,-,7.3µM
O=C(NCc1ccc(F)cc1)n1cc(P(=S)(c2ccccc2)c2ccccc2)c2ccccc21,-,.,-,.,.,.,.,.,.
CCCN=C1N/C(=C\c2ccco2)C(=O)N1c1ccccc1,-,-,-,-,-,-,.,.,.
CCCCNC(=O)C1(C)CCN1C(=O)c1cccc(OC(F)(F)F)c1 (stereo unspecified),.,.,.,.,.,-,.,.,.
CC(=O)Oc1ccc2cc(-c3nc4c(s3)CCc3ccccc3-4)c(=O)oc2c1,?,.,-,.,-,.,.,.,.
CCn1nc(C)c(CCN(C)C(=O)Nc2cc(Cl)c(OC)cc2OC)c1C,-,-,.,-,.,-,.,.,.
O=C(NCc1nnnn1-c1ccc(Cl)cc1)C(=O)c1c[nH]c2ccccc12,.,.,.,-,.,-,.,.,.
CCCN(Cc1cccs1)C(=O)Nc1ccccc1C,-,-,-,-,.,-,.,.,.
COc1ccc2c(Sc3ccccc3)c(C(=O)NCc3cccc(OC)c3OC)[nH]c2c1,-,-,9.2µM,-,.,-,-,-,-
CCCS(=O)(=O)N1CCN(S(=O)(=O)c2ccccc2[N+](=O)[O-])CC1,-,-,-,-,-,-,.,.,.
C=C(c1nc2ccccc2s1)C1Cc2cccc3c2N(CCC3)C1 (stereo unspecified),.,.,.,.,.,.,12µM,-,2.6µM
Cc1ccc(-c2nc(N)n(C(=O)c3cccnc3)n2)cc1,-,-,-,-,-,-,.,.,.
SMILES,A549 tox-1,Anesthetic bind,Nrf2 block,mIDH1 inhibitor,Giardia killer,Nrf2 ARE act,FLuc counter 3,A549 tox-2,ARE-Fluc inh
CCc1nc2ccc(C(=O)NCCOc3ccc(OC)cc3)cn2c1N(C)C(=O)Cc1ccccc1,.,.,.,.,.,-,.,.,.
O=C(NCc1ccccn1)c1nn(-c2ccccc2F)nc1CO,-,-,?,-,.,-,.,.,.
Brc1ccc(C[n+]2ccccc2)cc1,-,.,2.6µM,-,-,-,-,-,4.1µM
COc1cc(OC)c(OC)cc1CNC(=O)c1cccc(S(=O)(=O)N2CCc3ccccc3C2)c1,-,.,7.3µM,-,-,-,-,-,5.8µM
C[C@]12CCC(=O)C=C1CC[C@@H]1[C@@H]2[C@@H](O)C[C@@]2(C)[C@H]1CC[C@]2(O)C(=O)COC(=O)CCC(=O)O,-,-,0.326µM,-,?,-,-,-,0.291µM
COc1cccc(C2c3c(ncn(-c4cccc(Cl)c4)c3=N)Oc3ccc4ccccc4c32)c1 (stereo unspecified),-,.,-,.,.,.,.,.,.
CN(CC(=O)Nc1ccccc1Br)c1ncnc2sccc12,-,-,9.2µM,-,-,-,-,-,?
CCOC(=O)/C=C1\CN(Cc2cc(OC)c(OC)c(OC)c2)S(=O)(=O)c2ccccc21,-,-,?,-,-,-,.,.,.
CCOc1ccccc1CNC(=O)CCc1c(C)nn(-c2ccc(N3CCCCC3)nn2)c1C,-,-,?,-,.,-,.,.,.
CC(C)(CNC(=O)CO/N=C1/C=C2CCC3C(C(O)C[C@@]4(C)C3CC[C@]4(O)C(=O)CO)[C@@]2(C)CC1)C(O)C(=O)O (stereo partly specified),-,-,1.84µM,-,-,-,-,-,.
COc1ccc(C)cc1NC(=O)C1CCC(CNS(=O)(=O)c2ccc3c(c2)CCCC(=O)N3)CC1 (stereo unspecified),?,?,7.3µM,-,.,-,-,-,7.3µM
CC(C)NS(=O)(=O)c1ccc(NC(=S)NC(=O)c2ccc(-c3ccccc3)cc2)cc1,-,?,2.1µM,-,-,-,-,-,4.6µM
O=C(NCCc1ccccc1)c1ccc(Cl)c(S(=O)(=O)N2CCCC2)c1,-,-,?,-,-,-,.,.,.
CCc1nc(N)nc(N)c1-c1ccc(Cl)c([N+](=O)[O-])c1,-,.,0.37µM,-,-,-,-,-,0.92µM
COc1cccc(-c2nnc3n2N=C(C(C)(C)C)CS3)c1,-,-,7.3µM,-,-,-,-,?,.
CC(=O)N1CCOc2ccc(S(=O)(=O)N3CCC(C(=O)Nc4ccc(F)cc4)CC3)cc21,-,-,?,-,-,-,.,.,.
N=c1ccn2c(n1)OC1C(O)[C@@H](CO)O[C@H]12 (stereo partly specified),-,.,0.16µM,.,-,.,-,-,.
COc1ccc2c(c1)CCc1c(C(=O)Nc3c(C)nn(Cc4ccc(Cl)c(Cl)c4)c3C)noc1-2,-,-,4.6µM,-,.,-,-,-,9.2µM
CC(C)(CO)[C@H](O)C(=O)NCCC(=O)O,.,-,.,.,.,.,.,.,.
Cc1nn(Cc2ccc(Cl)cc2)c(C)c1NC(=O)c1cc(-c2ccc3c(c2)OCO3)on1,?,-,4.1µM,-,-,-,-,-,9.2µM
COc1ccc(OC)c(Nc2nc(-c3sc(NC(=O)C(C)(C)C)nc3C)cs2)c1,-,-,8.2µM,-,-,-,-,-,?

# Screening results as filed in PubChem.
